Consider 17 compounds from PubChem BioAssay (Tox21).

Test [1] is described as follows: qHTS assay to identify small molecule agonists of the estrogen receptor alpha (ER-alpha) signaling pathway in the presence of an antagonist - cell viability counter screen (AID 1259386).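 Note: series mostly up to about 92 µM; cells exposed to compounds for 22 h at 37 °C before the viability read; nearly all actives have a fitted effect of over 30% in size.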 The method, boiled down:
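VM7Luc4E2 cells (endogenous full-length ER-alpha, 4×ERE-luciferase) were held 5 days in phenol red-free medium with 10% charcoal-stripped FBS, plated, then given 10.0nM ICI-182,780 and compounds at 15 concentrations for 22hr at 37C; viability read by CellTiter-Fluor fluorescence.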
(In general: In qHTS, concentration-response curves come from the screen itself.)

The nature of test [2]: qHTS assay to identify small molecule antagonists of the TGF-beta/Smad signaling pathway - cell viability counter screen (AID 1346824). Note: nearly all actives have a fitted effect of over 50% in size. The method, boiled down:
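SBE-bla HEK 293T cells were plated overnight at 37 C, then given compounds in DMSO plus TGF-beta1 (added as 0.25 ng/mL solution) for 5 hr. After the bla read, CellTiter-Glo was added to the same wells and luminescence read after 30 min at room temperature.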

Test [3] can be described thus: qHTS assay to identify small molecule agonists of the TGF-beta/Smad signaling pathway - cell viability counter screen (AID 1346829). Note: top concentration of the series differs between compounds; nearly all actives have a fitted effect of over 45% in size. The method, boiled down: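 Luminescence from CellTiter-Glo, read after a 30 min room-temperature incubation, gives cell viability of SBE-bla HEK 293T cells treated 5 hr with compounds at 37 C.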
Test [4] is described as follows: qHTS assay to identify small molecule agonists of the TGF-beta/Smad signaling pathway (AID 1346859; active = well fitted activation curve with a large enough effect in the signal ratio in the repeat runs, not every such curve was filed as active; the % refers to the signal ratio; note: series mostly up to about 77 µM). The method, boiled down: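 Read-out: fluorescence at 460 and 530 nm (405 nm excitation) after a 2 hr room-temperature incubation with beta-lactamase FRET substrate. SBE-bla HEK 293T cells had been treated with test compounds for 5 hr at 37 C.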
The nature of test [5]: qHTS assay to identify small molecule antagonists of the progesterone receptor (PR) signaling pathway - cell viability counter screen (AID 1346798). Note: series mostly up to about 92 µM; nearly all actives have a fitted effect of over 50% in size. The method, boiled down:
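Luminescence readout (CellTiter-Glo, 30 min, RT) of viability in PR-UAS-bla HEK293T cells exposed to compound and R5020 agonist for 16 hr at 37C, 5% CO2; run in the same wells as the beta-lactamase reporter read.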

A short description of test [6]: qHTS assay to identify small molecule agonists of the progesterone receptor (PR) signaling pathway - cell viability counter screen (AID 1346799; calls by dose curve; note: nearly all actives have a fitted effect of over 45% in size). The method, boiled down:
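HEK293T PR-UAS-bla, 3,000 cells/well, 2% charcoal-stripped FBS; 6 h settle, compound 16 h at 37C/5% CO2; LiveBLAzer 2 h RT, then CellTiter-Glo 30 min RT, luminescence read.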

The target in test [7] is Progesterone receptor (Homo sapiens) (UniProt P06401). The experiment in a line: qHTS assay to identify small molecule agonists of the progesterone receptor (PR) signaling pathway (AID 1346784; calls by dose curve; note: nearly all actives have a fitted effect of over 30% in size; note: potency is the fitted concentration of half-maximal effect). The method, boiled down: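 HEK 293T PR-UAS-bla reporter cells, 2% charcoal-stripped FBS; 6 hr settle at 37C/5% CO2, compound (DMSO) 16 hr, LiveBLAzer B/G FRET substrate 2 hr RT, fluorescence intensity read.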
Progesterone receptor (Homo sapiens), sequence (P06401 whole entry, looked up): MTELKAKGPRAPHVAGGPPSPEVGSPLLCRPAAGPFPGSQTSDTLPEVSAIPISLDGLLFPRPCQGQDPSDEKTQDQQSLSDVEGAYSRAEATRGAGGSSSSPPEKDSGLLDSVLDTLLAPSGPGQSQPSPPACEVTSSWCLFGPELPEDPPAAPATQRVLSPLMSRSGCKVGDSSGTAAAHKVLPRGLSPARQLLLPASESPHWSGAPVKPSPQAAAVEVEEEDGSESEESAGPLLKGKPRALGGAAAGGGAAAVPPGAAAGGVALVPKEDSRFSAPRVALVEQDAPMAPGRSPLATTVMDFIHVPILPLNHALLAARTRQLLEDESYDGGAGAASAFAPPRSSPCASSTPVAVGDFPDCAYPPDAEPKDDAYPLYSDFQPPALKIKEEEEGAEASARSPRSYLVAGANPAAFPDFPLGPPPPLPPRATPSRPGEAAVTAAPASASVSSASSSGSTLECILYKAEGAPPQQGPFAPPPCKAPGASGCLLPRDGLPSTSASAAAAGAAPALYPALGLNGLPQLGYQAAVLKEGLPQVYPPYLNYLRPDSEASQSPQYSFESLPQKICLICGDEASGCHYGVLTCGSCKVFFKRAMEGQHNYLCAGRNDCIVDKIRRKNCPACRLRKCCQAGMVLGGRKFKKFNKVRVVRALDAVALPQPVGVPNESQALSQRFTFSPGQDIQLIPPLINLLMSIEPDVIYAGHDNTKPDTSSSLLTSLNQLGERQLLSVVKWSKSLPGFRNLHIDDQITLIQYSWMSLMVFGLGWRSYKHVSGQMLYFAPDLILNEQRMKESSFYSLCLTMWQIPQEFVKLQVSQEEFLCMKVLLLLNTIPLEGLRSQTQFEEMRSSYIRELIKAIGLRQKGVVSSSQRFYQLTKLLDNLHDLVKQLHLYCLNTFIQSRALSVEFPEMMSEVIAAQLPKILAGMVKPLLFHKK

Test [8] addresses Thyrotropin-releasing hormone receptor (Homo sapiens) (UniProt P34981). The experiment in a line: qHTS assay to identify small molecule antagonists of the thyrotropin-releasing hormone receptor (TRHR) signaling pathway (AID 1346877; active = well fitted inhibition curve with a large enough effect in the repeat runs, not every such curve was filed as active; note: series mostly up to about 51 µM). The method, boiled down: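 TRHR-expressing HEK293 cells were seeded, cultured 18 h at 37 °C, then loaded with calcium dye for 2 h. Compounds were pre-incubated 5 min at room temperature before 1 nM TRH (final) was added, and kinetic fluorescence was recorded for 3 min.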

The target in test [9] is Progesterone receptor (Homo sapiens) (UniProt P06401). The test can be described thus: qHTS assay to identify small molecule antagonists of the progesterone receptor (PR) signaling pathway (AID 1346795; active = well fitted inhibition curve with a large enough effect in the signal ratio in the repeat runs, not every such curve was filed as active; the % refers to the signal ratio; note: potency is the fitted concentration of half-maximal effect). The method, boiled down: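 Beta-lactamase reporter, HEK293T PR-UAS-bla line; 2% charcoal-stripped FBS; 6 hr pre-incubation, 37C/5% CO2. Compound + R5020 1 nM final, 16 hr. LiveBLAzer B/G FRET substrate, 2 hr RT; fluorescence intensity read.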

Records with an inconclusive call do not appear. The source made the active and inactive calls. Unless noted, calls come from the whole dose curve; as a rule, active = well fitted curve in the direction sought with a large enough effect in the repeat runs; inconclusive = weak or mixed curves; inactive = no such curve, though single readings can be large; an effect the other way counts as inactive or inconclusive.

Thyrotropin-releasing hormone receptor (Homo sapiens), sequence (P34981 whole entry, looked up): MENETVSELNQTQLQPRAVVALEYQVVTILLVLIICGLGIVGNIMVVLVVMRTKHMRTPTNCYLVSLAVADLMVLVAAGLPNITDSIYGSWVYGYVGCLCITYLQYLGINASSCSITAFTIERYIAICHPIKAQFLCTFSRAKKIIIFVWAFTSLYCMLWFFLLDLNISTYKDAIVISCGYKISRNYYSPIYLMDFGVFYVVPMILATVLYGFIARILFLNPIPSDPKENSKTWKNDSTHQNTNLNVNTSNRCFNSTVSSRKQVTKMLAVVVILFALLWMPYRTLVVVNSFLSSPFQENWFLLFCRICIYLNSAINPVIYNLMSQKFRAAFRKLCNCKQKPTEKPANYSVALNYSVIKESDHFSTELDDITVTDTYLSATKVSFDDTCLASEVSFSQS

Take `C[C@@H]1C[C@H]2[C@@H]3CCC4=CC(=O)C=C[C@]4(C)[C@@]3(F)[C@@H](O)C[C@]2(C)[C@@]1(O)C(=O)CO`: the Potency entry in test [1] is “inactive”. Also, the compound was called inactive in [2], in [3] and in test [4].

With `CC(C)=CC=O`, the Potency result in [1], in test [5] and in test [6] was “inactive” throughout. Further, the result in test [2], in [3] and in [4] was inactive.

`CSc1ccc(Oc2ccc(S(N)(=O)=O)cc2CN(C)C)cc1C`: the Potency result in [1], in [7] and in test [6] was “inactive” each time. Further, the call in [2], in test [3] and in [8] was inactive.

For `NC(=O)N(O)[C@@H]1C=C[C@H](Oc2cccc(Oc3ccc(F)cc3)c2)C1`, the Potency result in test [7] was “inactive”. Further, the compound was classed as inactive in test [2], in test [3] and in test [4].

`CCCCCCOC(=O)C(C)C`: the Potency entry in test [1], in test [9], in test [5] and in test [6] was “inactive” in each case. Also, the compound was classed as inactive in test [2], in test [3] and in test [4].

With `COc1ccc(C(=O)c2cccc(O)c2)c(OC)c1`, the Potency entry in test [1] and in test [7] was “inactive” in each case. Also, the result in [2], in [3], in test [4] and in [8] was inactive.

As for `Nc1ccc(C(=O)OCCCOC(=O)c2ccc(N)cc2)cc1`, the Potency result in [1] and in [7] was “inactive” throughout. The outcome in test [3] and in [4] was inactive.

Take `N#C/C(=C1/SC[C@@H](c2ccc(Cl)cc2Cl)S1)n1ccnc1`: the Potency result in test [1] and in [7] was “inactive” each time. Moreover, the call in test [2] and in test [3] was inactive.

For the compound `CC(=O)[C@H]1CC[C@H]2[C@@H]3C[C@H](C)C4=CC(=O)CC[C@]4(C)[C@H]3[C@@H](O)C[C@]12C`, the Potency result in [1] is “inactive”. The Potency in test [7] was 0.0067 µM (active). Also, the compound was classed as inactive in test [2], in [3] and in test [8].

Regarding `COc1cc2ncnc(Nc3ccc(F)c(Cl)c3)c2cc1OCCCN1CCOCC1`, the Potency entry in test [1] is “inactive”. Moreover, the Potency in test [9] is 21.1 µM (active). The call in test [2], in test [3], in test [4] and in [8] was inactive.

As for `CO[C@@]12[C@H](COC(N)=O)C3=C(C(=O)C(C)=C(N)C3=O)N1C[C@@H]1N[C@@H]12`, the Potency entry in test [7] and in [5] was “inactive” in each case. The outcome in test [2], in [3] and in test [4] was inactive.

`COc1cc2c(N3CCN(C(=O)Nc4ccc(OC(C)C)cc4)CC3)ncnc2cc1OCCCN1CCCCC1`: the Potency result in [7], in test [9], in test [5] and in test [6] was “inactive” each time. In addition, the call in test [3], in test [4] and in [8] was inactive.

`C(=C\c1ccccc1)/CN1CCN(C(c2ccccc2)c2ccccc2)CC1`: in [1], the Potency result was “inactive”. The compound was called inactive in test [2], in test [3], in [4] and in [8].

On to `Cc1ccc(Nc2nccc(N(C)c3ccc4c(C)n(C)nc4c3)n2)cc1S(N)(=O)=O`, for which, in [7], the Potency entry was “inactive”. The compound was called inactive in test [2], in test [3], in [4] and in test [8].

Consider `NC(=O)Cn1c(=O)cc(CCN2CCN(c3nccc4sccc34)CC2)c2ccc(F)cc21`, for which the Potency entry in test [7] and in test [9] was “inactive” throughout. Moreover, the result in test [2], in test [3] and in test [8] was inactive.

On to `O=C(c1ccc(O)cc1)c1ccc(Cl)cc1`, for which the Potency result in test [5] was “inactive”. Also, the compound was classed as inactive in [3] and in test [8].

On to `O=C(CCC1CCN(Cc2ccccc2)CC1)c1ccc2c(c1)NCCCC2`, for which the Potency entry in test [7], in [9] and in [5] was “inactive” each time. For the same compound, the compound was classed as inactive in test [2], in test [3], in [4] and in [8].
